TDP1 block: inhibitors of human tyrosyl-DNA phosphodiesterase TDP1; Q9NUW8; recombinant TDP1, AlphaScreen DNA substrate cleavage; Potency, µM (top dose mostly 130 µM), without a hit: at the highest dose activity change, negative = inhibition, actives largely listed as inhibitors; actives 0.28% (n = 350,000); AID 485290; also: potency is read from the fitted curve at half-maximal effect; % is scaled to controls: 0 for no effect and ±100 for the full control effect; nearly all actives have a fitted effect of over 40% in size
Target sequence (Q9NUW8 whole entry, looked up): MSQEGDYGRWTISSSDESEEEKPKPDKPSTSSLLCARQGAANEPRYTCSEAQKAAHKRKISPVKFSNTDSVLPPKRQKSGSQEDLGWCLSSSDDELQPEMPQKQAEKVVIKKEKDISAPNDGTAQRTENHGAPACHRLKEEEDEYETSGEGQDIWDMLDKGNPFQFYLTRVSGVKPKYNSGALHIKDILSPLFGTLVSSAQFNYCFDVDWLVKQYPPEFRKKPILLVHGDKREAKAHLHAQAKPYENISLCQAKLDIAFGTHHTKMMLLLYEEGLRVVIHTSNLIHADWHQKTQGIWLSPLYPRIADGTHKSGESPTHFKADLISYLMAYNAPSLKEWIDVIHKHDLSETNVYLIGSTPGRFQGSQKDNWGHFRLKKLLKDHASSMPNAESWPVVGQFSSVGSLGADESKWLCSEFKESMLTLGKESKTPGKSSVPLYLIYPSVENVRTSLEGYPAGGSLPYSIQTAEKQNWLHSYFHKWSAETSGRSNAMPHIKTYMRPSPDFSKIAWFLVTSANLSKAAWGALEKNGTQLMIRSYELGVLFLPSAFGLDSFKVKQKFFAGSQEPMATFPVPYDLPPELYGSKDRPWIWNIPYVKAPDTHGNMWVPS
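E. coli-derived human Tdp1, 1 nM final. Cpd preinc 15 min RT; substrate 15 nM final, 5 min RT; AS bead mix 10 ug/ml final, 10 min RT. Signal loss = tyrosine-FITC cleavage. No-enzyme wells = max signal.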
TDP1 cell noCPT: qHTS for Inhibitors of human tyrosyl-DNA phosphodiesterase 1 (TDP1): qHTS in cells in absence of CPT; DT40 Tdp1-/- hTDP1 cells, no CPT, ATP luminescence, 48 h; Potency, µM (doses to about 46.2 µM), for inactives: at the top dose activity change, negative = growth inhibition, actives largely listed as inhibitors; actives 15% (n = 420,000); also: potency is read from the fitted curve at half-maximal effect; % is scaled to controls: 0 for no effect and ±100 for the full control effect; nearly all actives have a fitted effect of over 55% in size
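Chicken DT40 Tdp1-/- cells stably complemented with human TDP1 were seeded at 400 cells/well with DMSO in place of 20 nM camptothecin. After compound pinning, cells grew at least 48 hr at 37 °C; viability read by CellTiter-Glo luminescence.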
TGFb inhibitor: inhibitors of TGF-b signaling; HepG2 CAGA-GFP TGF-b/SMAD3 reporter, GFP fluorescence, 18 h; TGF-beta stimulated, 500 pg/mL final; Potency, µM (series often up to 46.1 µM), inactives show at the top dose activity, negative = inhibition, hits mostly inhibitors; actives 1.2% (n = 410,000); AID 588855; also: potency is read from the fitted curve at half-maximal effect; % is scaled to controls: 0 for no effect and ±100 for the full control effect; nearly all actives have a fitted effect of over 65% in size
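HEPG2 CAGA-GFP, 1000 cells/well; 2 h settle, 37 C; cpd via pin tool; TGF-b 500 pg/mL final; 18 h, 37 C; GFP imaging ex488/em500-530; %Activity normalised to -TGF-b and +DMSO controls; CRC fit, curve class.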
HepG2 tox-1: kills HepG2 cells in TGF-b inhibitor counter-screen; HepG2 CAGA-GFP viability, ATP luminescence, 18 h; Potency, µM (top dose mostly 46.1 µM), for inactives: at the top dose activity change, negative = cytotoxicity, most hits filed as cytotoxic; actives 0.76% (n = 410,000); also: potency is read from the fitted curve at half-maximal effect
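HepG2 CAGA-GFP cells (1000/well, DMEM with 1% FBS) received compound, then TGF-beta at 500 pg/mL final, and were incubated 18 hours at 37 degrees C. Viability was read by CellTiter-Glo luminescence. Media-only wells were set as complete cell-killing and DMSO as no toxicity.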
IL-1B inflam inh: inhibitors of inflammasome signaling (IL-1 beta secretion); THP-1 LPS/ATP IL-1B secretion, AlphaLISA, 16 h; active compounds read low; activity change, % at 57.5 µM; actives 4.7% (n = 360,000); AID 743279; in the data active = activity change below about -50%; inconclusive = mostly about -30% to -49%; also: % is scaled to controls: 0 for no effect and ±100 for the full control effect
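Secreted IL-1B measured by AlphaLISA bead assay after 16 h compound exposure of THP-1 cells; compounds (final up to 57.5 uM) added 1 h before LPS (250 ng/mL) and ATP (1.25 mM) stimulation; lower signal means less secretion.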
TDP1 cell CPT: growth inhibition of DT40 Tdp1-/-;hTDP1 cells with camptothecin (screen for TDP1 inhibitors); chicken DT40 Tdp1-/-;hTDP1 cells + 20 nM CPT, ATP luminescence, 48 h; Potency, µM (titrated, usually from 46.2 µM), for the others: at the highest dose activity change, negative = growth inhibition, usual class: inhibitors; actives 12% (n = 420,000); AID 686979; also: potency is read from the fitted curve at half-maximal effect; % is scaled to controls: 0 for no effect and ±100 for the full control effect; nearly all actives have a fitted effect of over 55% in size
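Cell growth measured by CellTiter-Glo luminescence after a minimum 48 h, 37 C compound exposure with 20 nM CPT in Tdp1-knockout DT40 cells stably expressing hTDP1, seeded 400/well; qHTS titration format.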
TGFb confirm: confirmation of TGF-b signaling inhibitors in HepG2 reporter cells. shares compounds with TGFb inhibitor. Potency, µM (top dose mostly 46.1 µM), for the others: at the highest dose activity, negative = inhibition, usual class: inhibitors. actives 63% (n = 1,600). HepG2 CAGA-GFP TGF-b reporter, GFP fluorescence, 18 h; cells stimulated with TGF-beta, 500 pg/mL; also: potency is read from the fitted curve at half-maximal effect; % is scaled to controls: 0 for no effect and ±100 for the full control effect; nearly all actives have a fitted effect of over 65% in size
HepG2 tox-2: counter-screen for TGF-b inhibitors: cytotoxicity in HepG2 cells. shares compounds with TGFb inhibitor. Potency, µM (doses to about 46.1 µM), without a hit: at the top dose activity, negative = cytotoxicity, most hits filed as inhibitors. HepG2 CAGA-GFP viability, ATP luminescence, 18 h; cells stimulated with TGF-beta, 500 pg/mL. actives 27% (n = 1,600). AID 720535; also: potency is read from the fitted curve at half-maximal effect; % is scaled to controls: 0 for no effect and ±100 for the full control effect; nearly all actives have a fitted effect of over 70% in size
CCL64 TGFb inh: orthogonal confirmation of TGF-b inhibitors in CCL64 cells; Potency, µM (highest dose often 46.1 µM), for inactives: at the highest dose activity, negative = inhibition, usual class: inhibitors; CCL64 CAGA-GFP reporter, TGF-b stimulated, GFP fluorescence, 18 h; shares compounds with TGFb inhibitor; AID 720536; actives 41% (n = 1,600); also: potency is read from the fitted curve at half-maximal effect; nearly all actives have a fitted effect of over 65% in size
COP TGFb inh: blocks TGF-b signaling in HepG2 COP reporter | Potency, µM (highest dose often 46.1 µM), without a hit: at the highest dose activity, negative = inhibition, hits mostly inhibitors | shares compounds with TGFb inhibitor | actives 3% (n = 1,600) | HepG2 COP-GFP TGF-b reporter, GFP fluorescence, 18 h; cells stimulated by added recombinant TGF-beta; also: potency is read from the fitted curve at half-maximal effect; nearly all actives have a fitted effect of over 70% in size
* hit, by the source's call; ? = inconclusive; nt = not tested or not shown; [ ] = remark or other dose. Compounds with a hit are over-represented: about 18% of the library has one in this group of screens. Unless noted, calls follow the shape of the dose curve; as a rule, active = well fitted curve in the direction sought with a large enough effect; inconclusive = small, poorly fitted or top-dose-only effect, or another doubt; inactive = no such curve, though single readings can be large; an effect the other way counts as inactive or inconclusive.

SMILES | TDP1 block | TDP1 cell noCPT | TGFb inhibitor | HepG2 tox-1 | IL-1B inflam inh | TDP1 cell CPT | TGFb confirm | HepG2 tox-2 | CCL64 TGFb inh | COP TGFb inh
ClC1=C(Cl)C2(Cl)C(CBr)CC1(Cl)C2(Cl)Cl (stereo unspecified) | 14.0% | -3.0% | nt | nt | nt | 6.2% | nt | nt | nt | nt
COC(=O)C1=C(c2ccc(F)cc2OCc2ccccc2)C[C@@H]2CC[C@H]1N2C(=O)NCc1ccccc1OC | -0.3% | ? | ? | -24.7% | 0.0 | 25.9µM* | ? | -12.9% | ? | 1.2%
O=c1c2ccccc2nc(/C=C/c2ccc([N+](=O)[O-])o2)n1-c1ccc(O)cc1 | -2.5% | 2.31µM* | 2.82µM* | -62.9% | -87.7* | 2.31µM* | ? | 5.8µM* | 2.31µM* | 21.7%
COC(=O)C1=C(c2ccc(-c3ccccc3)c(F)c2)C[C@@H]2CC[C@H]1N2C(=O)NCc1ccco1 | 5.8% | 6.51µM* | ? | -15.6% | -16.0 | 7.31µM* | 8.2µM* | ? | ? | 58.3%
COC(=O)C1=C(c2ccc(-c3ccccc3)c(F)c2)C[C@@H]2CC[C@H]1N2C(=O)NCc1cc(C)oc1C(F)(F)F | 2.0% | 14.6µM* | 1.58µM* | -5.3% | -2.9 | ? | ? | -15.3% | ? | 30.3%
c1csc(C2(N3CCCCC3)CCCCC2)c1 | 3.2% | -15.9% | nt | nt | nt | 7.3% | nt | nt | nt | nt
O=C(CCN1CC2CCC(CC2)C1)c1cccs1 | nt | 4.11µM* | 12.6µM* | -25.0% | -29.1 | 2.06µM* | 2.59µM* | 20.6µM* | 2.91µM* | ?
C[C@H]1CCC/C=C/[C@@H]2C[C@H](O)C[C@H]2[C@@H](O)/C=C/C(=O)O1 | nt | 0.581µM* | -108.9% | -40.9% | -53.5* | 0.184µM* | 0.058µM* | 0.13µM* | ? | 78.2%
CCOC(=O)c1c(C)n(Cc2ccco2)c2ccc(O)cc12 | nt | 1.9% | -5.4% | -40.2% | 12.0 | -25.5% | nt | nt | nt | nt
COc1ccc(OC)c(CN2C(=O)c3ccccc3C2c2nnnn2-c2c(C)cccc2C)c1 (stereo unspecified) | nt | ? | nt | nt | -0.9 | ? | nt | nt | nt | nt
CCN(CC)c1ncnc2c1ncn2[C@@H]1O[C@@H](COP(=O)(O)OP(=O)(O)C(Br)(Br)P(=O)(O)O)[C@H](O)[C@H]1O | -4.8% | -6.4% | nt | nt | nt | -23.0% | nt | nt | nt | nt
Cc1ccc([C@H]2C[C@@H](O)[C@H](n3cc(COC(=O)c4ccccc4)nn3)CN2CC2CCCCC2)cc1 | nt | ? | 0.0% | -9.1% | 29.0 | ? | nt | nt | nt | nt
O=[N+]([O-])/C=C/c1ccccc1 | 7.6% | nt | nt | nt | nt | nt | nt | nt | nt | nt
CCC1C(c2cc(OC)c(OC)c(OC)c2)c2cc3c(cc2OC1N1CCCC1)OCO3 (stereo unspecified) | nt | 4.11µM* | 10µM* | -9.1% | -18.3 | 5.17µM* | ? | -17.3% | ? | -12.9%
Cc1ccc(-c2cc(-c3ccc(C)cc3)[n+](-c3ccccc3)c(-c3ccc(C)cc3)c2)cc1 | 5.5% | 0.366µM* | 1.26µM* | -68.8% | -99.3* | 0.517µM* | 1.46µM* | 9.2µM* | 1.64µM* | -74.6%
COc1ccc(F)cc1CN1CCN(C(=O)CCC(=O)Nc2nnc(CC(C)C)s2)CC1 | 3.9% | ? | 0.3% | 1.5% | 21.5 | ? | nt | nt | nt | nt
C[C@]12CCC3C(CC[C@H]4C[C@H](O)CC[C@]34C)C1C[C@@H](O)[C@@H]2O (stereo partly specified) | 0.2% | -22.3% | -4.0% | -7.9% | -6.8 | ? | nt | nt | nt | nt
Cc1nnc(NC(=O)c2cccn(Cc3ccccc3)c2=O)s1 | 5.2% | -11.1% | -12.9% | 2.3% | nt | 2.3% | nt | nt | nt | nt
COc1ccc2c(c1OC)C(=O)OC2C1c2cc3c(cc2CCN1C)OCO3 (stereo unspecified) | 7.1%[56.1 µM] | 3.0% | -6.8% | 0.6% | 10.8 | 0.2% | nt | nt | nt | nt
O=C1NC2C(O)C(O)C(O)C(O)C2c2cc3c(c(O)c21)OCO3 (stereo unspecified) | nt | 0.0731µM* | 0.126µM* | 3.5% | -102.9* | 0.164µM* | 0.0651µM* | ? | 0.184µM* | 0.3%
OCCCBr | 3.1% | -0.3%[92.5 µM] | nt | nt | nt | 5.4%[92.5 µM] | nt | nt | nt | nt
Cc1c(C=O)c2ccccc2n1Cc1ccc(F)cc1 | 2.5% | -27.4% | 5.62µM* | -30.7% | 27.2 | 20.8% | 1.3µM* | 1.64µM* | 10.1% | -3.8%
CC(=O)OCC12CC(OC(=O)CC(C)C)C(C)=CC1OC1C(O)C(OC(C)=O)C2(C)C12CO2 (stereo unspecified) | nt | 0.0231µM* | -116.5% | -0.9% | -83.2* | 0.0231µM* | 0.0103µM* | nt | 0.0052µM* | 11.2%
COc1cc(O)c2c(c1)/C=C/C[C@H](O)[C@H](O)C(=O)CCC[C@H](C)OC2=O | nt | ? | 2µM* | -5.2% | -81.3* | ? | 8.2µM* | -12.1% | 7.31µM* | ?
O=[N+]([O-])c1oc2ccc3ccccc3c2c1CCO | nt | 0.517µM* | 4.47µM* | 4.0% | 31.8 | 0.411µM* | 0.82µM* | 1.16µM* | ? | 6.7%
O=C1NC2C(=CC(O)C(O)C2O)c2cc3c(c(O)c21)OCO3 (stereo unspecified) | nt | 0.092µM* | -125.7% | -20.8% | -116.7* | 0.058µM* | 0.0184µM* | 0.461µM* | 0.0731µM* | -8.3%

Source: PubChem
